Compound activity (PubChem BioAssay)
NPR2 activator = GC-B (human) receptor activation. P20594. HEK293-GC-B cells, CNP EC30, cGMP TR-FRET; 0% at EC30 CNP, 100% saturating CNP. activation, % at 10 µM. actives 0.11% (n = 370,000). AID 1920062;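 active = activation at 10 µM reaching about 35% in either raw or pattern-adjusted values, limit read from the data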
ADAM17 inh = inhibitors of human ADAM17; recombinant ADAM17, EDANS/DABCYL FRET peptide cleavage; actives 0.83% (n = 370,000); inhibition, % at 6.95 µM;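 active = inhibition above the mean of compounds lying between control limits plus 3 SD, set per campaign, cut at about 8.5% in these data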;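 also: 0% = DMSO-only wells as the low control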
Target sequence (P78536 215-824 limits assumed): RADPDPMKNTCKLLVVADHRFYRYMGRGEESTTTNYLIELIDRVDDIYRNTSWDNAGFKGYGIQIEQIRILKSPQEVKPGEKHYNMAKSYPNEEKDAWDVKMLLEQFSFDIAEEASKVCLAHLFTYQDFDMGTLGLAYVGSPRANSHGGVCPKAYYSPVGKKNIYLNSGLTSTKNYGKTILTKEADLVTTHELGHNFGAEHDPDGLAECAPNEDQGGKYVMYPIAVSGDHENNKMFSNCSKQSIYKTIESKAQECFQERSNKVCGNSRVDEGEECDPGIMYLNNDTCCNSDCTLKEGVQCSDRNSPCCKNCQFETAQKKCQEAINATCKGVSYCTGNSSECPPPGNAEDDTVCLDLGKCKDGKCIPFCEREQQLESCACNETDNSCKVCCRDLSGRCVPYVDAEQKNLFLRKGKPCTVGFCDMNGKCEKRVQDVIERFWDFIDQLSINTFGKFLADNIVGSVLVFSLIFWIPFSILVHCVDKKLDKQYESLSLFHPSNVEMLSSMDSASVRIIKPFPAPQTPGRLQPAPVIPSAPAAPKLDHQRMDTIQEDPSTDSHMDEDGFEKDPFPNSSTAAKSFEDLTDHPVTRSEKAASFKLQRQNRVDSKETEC
NPR1 activator = GC-A (human) enzyme activation. P16066. HEK293 GC-A cells, cGMP TR-FRET, EC30 ANP; 0% at EC30 ANP, 100% saturating ANP. activation, % at 10 µM. actives 0.14% (n = 370,000); in the data active = activation above about 40%
ADAM10 inh = inhibitors of human ADAM10; actives 0.62% (n = 370,000); recombinant ADAM10, EDANS/DABCYL FRET peptide cleavage, 3 h; inhibition, % at 7 µM; O14672;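 active = inhibition above a per-campaign cutoff equal to the mean of compounds falling between control-based bounds plus 3 SD, cut at about 20% in these data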;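 also: 0% = DMSO wells while the 100% control is not disclosed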
ADAM10 confirm = human ADAM10 inhibition, confirmation; shares compounds with ADAM10 inh; ADAM10 QFRET peptide cleavage, EDANS fluorescence; inhibition, % at 6.95 µM; actives 1% (n = 2,100); AID 743208;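 active = inhibition above about 20% chosen separately for each screening run, limit read from the data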;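 also: 0% = DMSO wells and 100% = marimastat wells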
ADAM17 ctr = counter-screen for ADAM10 exosite inhibitors: inhibitors of human ADAM17 | inhibition, % at 6.95 µM | shares compounds with ADAM10 inh | actives 0.5% (n = 2,100) | AID 743214 | ADAM17 QFRET peptide cleavage, EDANS fluorescence;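 active = mean triplicate inhibition above the solvent-only control wells' mean plus 3 SD, cut at about 12% in these data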;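 also: 0% = DMSO wells and 100% = marimastat wells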
ADAM10 ctr = counter-screen for ADAM17 exosite inhibitors: inhibitors of human ADAM10. shares compounds with ADAM17 inh. recombinant ADAM10, EDANS/DABCYL FRET peptide cleavage, 3 h. inhibition, % at 6.95 µM. actives 47% (n = 2,900). AID 743256;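 active = mean inhibition over the triplicate runs exceeds the activity threshold set in the earlier primary screen, cut at about 20% in these data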;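 also: 0% = DMSO wells and 100% = marimastat wells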
ADAM17 confirm = confirmation of inhibitors of human ADAM17 | inhibition, % at 6.95 µM | shares compounds with ADAM17 inh | AID 743257 | recombinant ADAM17, EDANS/DABCYL QFRET peptide cleavage | actives 65% (n = 2,900);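 active = mean inhibition across replicates above the hit cutoff set in the primary screen, cut at about 8.5% in these data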;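 also: 0% = DMSO wells and 100% = marimastat wells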
Numbers without * were called inactive. An excerpt weighted towards active compounds, which were near 1.3% of everything screened.

What do the screens show for `C[C@@H]1CCCCO[C@H](CN(C)C(=O)Nc2ccc(C(F)(F)F)cc2)[C@@H](C)CN([C@H](C)CO)C(=O)c2cc(NC(=O)Nc3ccc4c(c3)OCO4)ccc2O1`?
NPR2 activator: -1.5; ADAM17 inh: 3.1; NPR1 activator: 5.7; ADAM10 inh: 5.7

Results for O=C(Nc1ccc2c(c1)OCCO2)C(c1ccnc2ccccc12)N1CCC(Cc2ccccc2)CC1 (centres undefined) ?
NPR2 activator: 2.0; ADAM17 inh: 19.4*; NPR1 activator: 0.0; ADAM10 inh: 36.7*; ADAM10 confirm: 14.2; ADAM17 ctr: 4.2; ADAM10 ctr: 12.9; ADAM17 confirm: 10.3*

How did Cc1ccc(F)cc1NC(=O)c1cnccn1 do in these assays?
NPR2 activator: -0.4; ADAM17 inh: -1.5; NPR1 activator: 2.1; ADAM10 inh: -2.3

What do the screens show for `COc1cccc(NC(=O)Cn2c(=O)n(CCC(=O)NC3CCN(Cc4ccccc4)CC3)c(=O)c3ccccc32)c1`?
NPR2 activator: -5.8; ADAM17 inh: -0.7; NPR1 activator: -5.7; ADAM10 inh: 4.5

What do the screens show for `OCCCNc1ncnc2c1ncn2[C@H]1CN(C2CCCC2)C[C@@H](CO)O1`?
NPR2 activator: 1.7; ADAM17 inh: -5.9; NPR1 activator: 4.6; ADAM10 inh: -14.4

Results for Cc1ccc(OCCOc2ccc(Cl)cc2Cl)c(Br)n1 ?
NPR2 activator: 2.0; ADAM17 inh: 4.4; NPR1 activator: 36.7; ADAM10 inh: 13.1

How did COc1ccc(-c2n[nH]c(C)c2-c2cnn(-c3ccccc3)c2)c(O)c1C do in these assays?
NPR2 activator: 3.8; ADAM17 inh: 15.5*; NPR1 activator: -3.7; ADAM10 inh: 31.6*; ADAM10 confirm: 11.6; ADAM17 ctr: 4.6; ADAM10 ctr: 27.2*; ADAM17 confirm: 15.9*

Results for Cc1ccc(Oc2cc(NC(=O)CCCn3nc([N+](=O)[O-])cc3C)cc([N+](=O)[O-])c2)cc1 ?
NPR2 activator: -1.6; ADAM17 inh: 12.9*; NPR1 activator: 5.2; ADAM10 inh: 22.7*; ADAM10 confirm: 6.4; ADAM17 ctr: 2.7; ADAM10 ctr: 31.7*; ADAM17 confirm: 17.6*

Results for Cc1ccccc1N=C1NC(=O)/C(=C/c2cccn2C)S1 ?
NPR2 activator: 4.1; ADAM17 inh: 9.9*; NPR1 activator: -0.8; ADAM10 inh: 27.4*; ADAM10 confirm: -0.7; ADAM17 ctr: 6.0; ADAM10 ctr: 16.6; ADAM17 confirm: 12.6*

What do the screens show for `COc1ccc(NC(=O)Nc2ccc3c(c2)C(=O)N([C@H](C)CO)C[C@H](C)[C@@H](CN(C)C(=O)Nc2ccc(C(F)(F)F)cc2)O3)cc1`?
NPR2 activator: 7.2; ADAM17 inh: 15.5*; NPR1 activator: 0.5; ADAM10 inh: 32.0*; ADAM10 confirm: 4.8; ADAM17 ctr: 0.1; ADAM10 ctr: 20.6*; ADAM17 confirm: 11.6*

Results for CCCCCCCCN1C(=O)[C@H](CC(=O)NCc2ccc(OC)c(OC)c2)C[C@@]2(C(=O)OC)CC(C)(C)CC=C12 ?
NPR2 activator: -0.9; ADAM17 inh: 8.7*; NPR1 activator: -9.3; ADAM10 inh: 23.8*; ADAM10 confirm: 7.1; ADAM17 ctr: 3.0; ADAM10 ctr: 32.1*; ADAM17 confirm: 15.1*

How did COc1ccc(NC(=O)COc2ccc(/C=N/O)cc2OC)cc1 do in these assays?
NPR2 activator: -7.2; ADAM17 inh: -2.5; NPR1 activator: 0.9; ADAM10 inh: 10.2

Results for COc1ccc(C(C(=O)NC2CCCCC2)N(C(=O)c2sc(C)nc2C)c2ccccc2C)cc1 (centres undefined) ?
NPR2 activator: -2.8; ADAM17 inh: 9.6*; NPR1 activator: -3.2; ADAM10 inh: 19.8*; ADAM10 confirm: 1.6; ADAM17 ctr: -0.2; ADAM10 ctr: 2.8; ADAM17 confirm: 3.8

How did CC(OC(=O)CCCCCN=C1NS(=O)(=O)c2ccccc21)C(=O)Nc1cc(Cl)cc(Cl)c1 (centres undefined) do in these assays?
NPR2 activator: -1.6; ADAM17 inh: 14.5*; NPR1 activator: -8.4; ADAM10 inh: 29.0*; ADAM10 confirm: 4.1; ADAM17 ctr: 1.1; ADAM10 ctr: 17.4; ADAM17 confirm: 14.5*

What do the screens show for `C=CC[C@@H](CC(=O)N(CCO)Cc1ccccc1)C(=O)N[C@H](COC(=O)[C@@H](CC=C)Cc1ccc(F)cc1)Cc1c[nH]c2ccccc12`?
NPR2 activator: -6.4; ADAM17 inh: 14.0*; NPR1 activator: -10.1; ADAM10 inh: 39.4*; ADAM10 confirm: 10.4; ADAM17 ctr: 3.8; ADAM10 ctr: 46.4*; ADAM17 confirm: 24.7*

What do the screens show for `COc1ccc2c(c1)C1C=CCC1C(c1cc3c(cc1Br)OCO3)N2` (centres undefined)?
NPR2 activator: -0.8; ADAM17 inh: 9.1*; NPR1 activator: -2.3; ADAM10 inh: 22.2*; ADAM10 confirm: 3.0; ADAM17 ctr: 2.1; ADAM10 ctr: -2.5; ADAM17 confirm: 0.1

How did C=CCC[C@H](Cc1ccc(F)cc1)C(=O)OC[C@@H](Cc1c[nH]c2ccccc12)NC(=O)[C@@H](CC=C)CC(=O)N[C@@H](CO)Cc1ccccc1 do in these assays?
NPR2 activator: -11.3; ADAM17 inh: 11.3*; NPR1 activator: -4.0; ADAM10 inh: 22.5*; ADAM10 confirm: 8.8; ADAM17 ctr: 2.5; ADAM10 ctr: 7.5; ADAM17 confirm: 7.0

Results for CCC/C(O)=C1\C(=O)CC(C)(C)CC1=Nc1ccc(OC)cc1 ?
NPR2 activator: 4.5; ADAM17 inh: -0.6; NPR1 activator: -1.1; ADAM10 inh: 9.9

How did CCC(C(=O)OCC(=O)Nc1cc(Cl)cc(Cl)c1)c1ccccc1 (centres undefined) do in these assays?
NPR2 activator: -10.9; ADAM17 inh: 18.6*; NPR1 activator: -0.4; ADAM10 inh: 42.1*; ADAM10 confirm: 9.6; ADAM17 ctr: 3.5; ADAM10 ctr: 23.4*; ADAM17 confirm: 12.3*

Results for COc1ccc(C(=O)CCN2CCCCCC2)cc1 ?
NPR2 activator: -15.2; ADAM17 inh: -2.2; NPR1 activator: 33.3; ADAM10 inh: -1.9

How did O=C(NCc1cc(C(F)(F)F)cc(C(F)(F)F)c1)C1CC(c2ccccc2C(F)(F)F)=NO1 (centres undefined) do in these assays?
NPR2 activator: -9.1; ADAM17 inh: 17.1*; NPR1 activator: -5.6; ADAM10 inh: 30.7*; ADAM10 confirm: 0.4; ADAM17 ctr: -0.4; ADAM10 ctr: 48.8*; ADAM17 confirm: 25.3*

What do the screens show for `COc1ccc(Cn2nnnc2C(C(C)C)N(Cc2ccco2)Cc2cccs2)cc1` (centres undefined)?
NPR2 activator: -2.1; ADAM17 inh: 13.5*; NPR1 activator: -15.0; ADAM10 inh: 20.5*; ADAM10 confirm: 1.9; ADAM17 ctr: 0.5; ADAM10 ctr: 20.0*; ADAM17 confirm: 13.2*

What do the screens show for `Cc1cc(NC(=O)CSc2nnc(-c3ccccc3F)n2C)no1`?
NPR2 activator: -0.8; ADAM17 inh: -4.7; NPR1 activator: 3.7; ADAM10 inh: -8.3
